According to PubChem BioAssay:

Assay: E. coli growth modulation, two-sided OD650, primary screen, E. coli filamentation project, strain DRC41, 24 h (AID 1093);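 further: MC1000 strain lacking acrAB efflux and sulA so SOS filamentation is blocked; test concentration not given here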
Conditions: OD650, 24 h, higher = more signal, called active from +8 up or from −8 down

z-score, inactive:
CO[C@H]1O[C@H](CO)[C@@H](OC(=O)Nc2ccc3c(c2)OCO3)[C@H](OC(=O)Nc2ccc3c(c2)OCO3)[C@@H]1OC(=O)Nc1ccc2c(c1)OCO2 0.508, CCCC1(C(=O)OC)C=C2C(=C(C)C(=O)C2C)CN1 (stereo unspecified) -0.827, CO[C@H]1O[C@H](CO)[C@@H](OC(=O)Nc2ccccc2)[C@H](OC(=O)c2cc3ccccc3[nH]2)[C@H]1OC(=O)c1cc2ccccc2[nH]1 0.0433, O=C1O[C@H](c2ccccc2)[C@H](c2ccccc2)N2[C@H]1[C@@H](C(=O)O)[C@]1(C(=O)Nc3ccc(C#CCCO)cc31)[C@H]2c1ccccc1OCCO 0.18, CCCCC[C@H]1OC[C@@]23C=C(Br)[C@@H](CC12)[C@@]1(CO1)C3=O (stereo partly specified) -0.971, CCCCN1CC=CC23O[C@@H]4/C=C\CCC(C)OC(=O)C4[C@H]2C(=O)N(CCCO)[C@@H]3C1=O (stereo partly specified) 0.755, CC[C@@H]1C=C(C(=O)O)[C@H](c2ccc(C#N)cc2)N1S(=O)(=O)c1ccc(C)cc1 0.405, O=C1[C@H]2C=C(I)[C@H](C[C@@H]2OCCOCCO)[C@@]12CO2 -0.935, COCCOC(=O)N1C(=O)[C@@]2(c3cc(C#CC4=CCCCC4)ccc31)[C@H](C(=O)Nc1nc3ccccc3s1)[C@H]1C(=O)O[C@H](c3ccccc3)[C@H](c3ccccc3)N1[C@@H]2c1ccc(O)cc1 0.0627, COc1ccc([C@H]2OC[C@@H]3C[C@H](Cc4ccccc4)C(=O)N32)cc1 -0.238, NC(=O)NCC#Cc1ccc2c(c1)[C@]1(C(=O)N2)[C@H](c2ccccc2OCCO)N2[C@H](c3ccccc3)[C@H](c3ccccc3)OC(=O)[C@H]2[C@@H]1C(=O)O 1.4, CC1CC/C=C\[C@H]2OC34C=CCN(c5ccc(Cl)cc5)C(=O)[C@H]3N(C(C)CO)C(=O)[C@]4(C)C2C(=O)O1 (stereo partly specified) 0.108, CCOC(=O)C1=C[C@@H](C(C)C)N(S(=O)(=O)c2ccc(C)cc2)[C@H]1c1ccc(C(F)(F)F)cc1 -0.961, OCCCC1=CC(c2ccc(CN3CCCC3)cc2)N(Cc2cc3c(cc2Br)OCO3)CC1 (stereo unspecified) 0.497, CCCCCCCCCC(O)C1C=CC2C(=O)N(c3ccccc3)C(=O)C2N1Nc1cc(OC)c(OC)c(OC)c1 (stereo unspecified) -3.91, COCCCNC(=O)[C@@]1(CCC(=O)OC(C)(C)C)N=C(c2ccc(OCCCO)cc2)O[C@H]1c1ccccc1N=[N+]=[N-] 1.21, COc1cc(OC)c(C(O)C2C=CC3C(=O)N(Cc4ccccc4)C(=O)C3N2n2cnnc2)cc1Br (stereo unspecified) -1.21, C[N+](C)(C)CCCC[C@@H]1NC(=O)[C@@H]2C[C@H](C(=O)NCCCCCCN)[C@H](c3cccc(OCCO)c3)N2C1=O 0.0037, O=C1C2C=CC(C(O)C3CC=CCC3)N(Nc3ccccc3)C2C(=O)N1c1ccccc1 (stereo unspecified) -1.6, C=CCNC(=O)[C@H]1[C@@H]2C(=O)O[C@@H](c3ccccc3)[C@@H](c3ccccc3)N2[C@@H](c2ccccc2OCCO)[C@]12C(=O)N(C(=O)OCCOC)c1ccc(C#CC3(O)CCCCCC3)cc12 1.31, COCCOC(=O)N1C(=O)[C@@]2(c3cc(C#CC4=CCCCC4)ccc31)[C@H](c1ccccc1OCCO)N1[C@H](c3ccccc3)[C@H](c3ccccc3)OC(=O)[C@H]1[C@@H]2C(=O)NC[C@H](O)c1ccccc1 -0.314, CCCC[C@@H](O)C1=C(COc2ccccc2)C[C@H]2C(=O)N(Cc3ccccc3)C(=O)[C@H]2[C@H]1CO 0.672, O=C1OCCC/C=C\[C@H]2OC34C=CCN(c5ccc6ccccc6c5)C(=O)[C@H]3N(CCO)C(=O)[C@@H]4C12 (stereo partly specified) 0.491, COC(=O)c1c(CC[C@@H](CO)NC(=O)N[C@@H](C)Cn2cc(-c3ccccn3)nn2)oc(C(C)=O)c1C(=O)OC -0.608, CC(C)C[C@@H]1NC(=O)[C@@H]2C[C@H](C(=O)NCCCCCCN)[C@H](c3cccc(OCCO)c3)N2C1=O 1.03, [N-]=[N+]=Nc1ccccc1C[C@@]1(C(=O)N2CCOCC2)N=C(c2ccc(OCCCO)cc2)O[C@@H]1c1ccccc1 0.568
